Out of some 290,000 compounds screened, about 3,000 (1%) were called active. No stated cut-off is given here; in the data, active means inhibition mostly above about 36% (no sharp cut-off); inactive means mostly below about 34%. This excerpt belongs to a sample that is enriched for actives.
experiment: inhibition of NOD1-driven NF-kB reporter – cell-based, luminescence, uHTS, primary screen (AID 1578); details: NOD1-driven NF-kB luciferase reporter cells, at 4 µM, hits give high values;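 further: HEK-293T reporter cells stimulated with the NOD1 agonist gamma-tri-DAP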

inhibition, inactive:
CCN(CC)CC(=O)NCc1cc(-c2ccc(OC)cc2)no1 -8.1%
Cc1[nH]n(C(N)=S)c(=O)c1N=Nc1ccc(Br)cc1 -21.9%
Cc1[nH]c(=S)[nH]c(=O)c1CCCO -25.6%
CCOc1ccc(/C=N/NC(=O)C(=O)N2CCCCCC2)c2ccccc12 12%
O=C(Cc1cccc2ccccc12)N/N=C/c1ccc(Sc2cccc3cccnc23)o1 61.9%
O=C(CSc1nnc(Cn2nnc3ccccc32)o1)N(Cc1ccc(F)cc1)c1ccccc1 37.1%
O=C(O)/C(=C\c1cccs1)Sc1nnc(-c2ccc(F)cc2)o1 -11.6%
C=CCSc1nc(C)c(CC(=C)C)c(=O)[nH]1 -23.6%
Cc1cccc(N2CCCn3c2nc2c3c(=O)n(CCN3CCOCC3)c(=O)n2C)c1 17.7%
N#Cc1ccc(-c2nc3ccccc3nc2-c2ccccc2)cc1C#N 1.3%
CC(=O)c1cccc(NC(=O)c2ccc(N(Cc3ccccc3C)S(C)(=O)=O)cc2)c1 6.4%
O=S(=O)(c1ccc(F)c(F)c1F)N1CCN(C(=S)NC2CC3CCC2C3)CC1 (stereo not given) -22.5%
CCN(CC)S(=O)(=O)c1ccc(NS(=O)(=O)c2ccc3oc(=O)[nH]c3c2)cc1 22.1%
Cc1ccc(/C=C/C(=O)Nc2nc3ccccc3[nH]2)cc1 -16.1%
Cc1ccc(NC(=O)CCN2CCN(C)CC2)cc1 24.4%
COCCOC(=O)C1=C(C)NC(=S)NC1/C=C/c1ccccc1 (stereo not given) -9.4%
Cc1ccc(C)c(N2CCN(CCCNC(=O)Cn3cc4c(n3)CCC(C)C4)CC2)c1 (stereo not given) -16.2%
N#CC1(c2ccccc2)CCCN1C(=O)c1ccco1 (stereo not given) 7.3%
Cc1nc(N2CCOCC2)nc(OCCN(C)C)c1[N+](=O)[O-] -6.3%
COc1cc(/C=C/C(=O)O)ccc1OCc1ccc([N+](=O)[O-])cc1 -13.3%
Cc1cccc(N2CCN(c3nc4nonc4nc3N3CCSCC3)CC2)n1 -22.4%
Cc1nn(CCCC(=O)NC(C)c2ccccc2)c(=O)c2nn(-c3ccccc3)c(C)c12 (stereo not given) -16.8%
COc1ccccc1N1CCN(C(=O)CCCNC(=O)Cn2cnc3sc(C)c(C)c3c2=O)CC1 17.8%
O=S(=O)(O)c1cccc2c(N=Nc3ccc(O)c4ncccc34)cccc12 25.1%
COc1cccc(OCc2cc(C(=O)N3CCC(c4ccncc4)CC3)no2)c1 26.7%
Cc1ccc(C)c(C(=O)CN2Cc3ccccc3C2=O)c1 -5.3%
COc1ccc(Cl)cc1NC(=O)CSc1nc(C)cc(C)n1 -29.7%
O=C(CCl)c1ccc2c(c1)CCN2C(=O)C1CCCCC1 13%
COc1cccc2c1cc1c(=O)n(CC(=O)N3CCCCCC3)nc(C)n12 -16%
CCCC(c1nnnn1Cc1cccs1)N1CCN(C2CCCC2)CC1 (stereo not given) -49.9%
Cc1cccc(Nc2n[nH]c(C)c2[N+](=O)[O-])c1 -36.2%
COc1ccc(C(=O)Nc2ccc3c(c2)CCCN3C(=O)c2cccs2)c(OC)c1 21.1%
O=C(Cn1c(=O)oc2cc(S(=O)(=O)N3CCCC3)ccc21)N1CCN(c2ccccn2)CC1 -8%
CC(=O)N/C(=C\c1ccc(F)cc1)C(=O)OCc1ccccc1 -8%
CC(CC(=O)Nc1ncc([N+](=O)[O-])s1)c1ccccc1 (stereo not given) -19.5%
CCOC(=O)NNC1CC(=O)N(c2ccccc2)C1=O (stereo not given) -12%
Cc1ccc(-n2c(SCC(=O)Nc3ccc(C(=O)O)cc3)nnc2-c2ccncc2)cc1 -9.4%
COC(=O)c1sc(NC(=O)CSc2nc3cccnc3n2C)nc1C -10.6%
CCOC(=O)CON1C(=O)C(=O)N(OCC(=O)OCC)C2CCCCC21 (stereo not given) -26.3%
CC(=O)Nc1ccc(NC(=O)[C@@H](NC(=O)N2C[C@H]3C[C@@H](C2)c2cccc(=O)n2C3)C(C)C)cc1 -3.2%
N#Cc1c(-c2ccccc2)c(C#N)c2nc3ccccc3n2c1N 37.8%
O=C(Nc1ccc(N2CCCCC2)cc1)c1cccnc1Cl -28%
COc1ccc(-c2csc(/C(C#N)=C\c3cccc([N+](=O)[O-])c3)n2)cc1 -40.1%
O=S(=O)(c1ccc(F)cc1)N1CCn2c(nc3ccccc32)C1 -11.7%
CCc1nc2sc3c(c2c(=O)n1CCO)CCC3 -18.6%
Clc1cccc2c3c([nH]c12)CCNC3 0.5%
C=C(C)Cn1c(NCCC)nc2c1c(=O)n(C)c(=O)n2C -26.6%
CCN(CC)CCNC(=O)CS(=O)Cc1nc(-c2ccc(C)cc2)oc1C (stereo not given) 13.6%
CN1CCN(C(=S)Nc2ccc(Oc3ccccc3)cc2)CC1 6.6%
CCC1CCCCN1C(=O)CCCc1ccccc1 (stereo not given) -21%
COC(=O)N/N=C/c1cc(C)n(-c2ccc(F)cc2)c1C -30%
Cc1noc(C)c1C(=O)OCC(=O)c1c[nH]c2ccccc12 -6.2%
C=CCn1c(NC(=O)c2ccccc2Cl)c(C#N)c2nc3ccccc3nc21 28.8%
O=C(O)CSc1c(-c2ccccc2)c2cc(Cl)ccc2[nH]c1=O -28.5%
Cc1ccccc1C(=O)N/N=C/c1ccc([N+](=O)[O-])s1 11%
Cc1[nH]n(-c2ccccc2)c(=O)c1-c1ccc(Cl)cc1 -30.5%

inhibition, active:
O=c1oc2ccccc2cc1-c1cn(-c2ccccc2)c(=S)[nH]1 98.5%
Nc1ccc(C(=O)n2c3ccccc3c3ccccc32)cc1 75.2%
CCCCOc1ccc(CSc2nc(C)[nH]c2[N+](=O)[O-])cc1[N+](=O)[O-] 39.8%
COC(=O)c1cccc(NC(=O)NC(=O)c2ccccc2Cl)c1 30%
COc1cc(/C=N/Nc2ccccn2)cc(OC)c1O 46.4%
CCN(CC)c1ccc(/C=N/NC(=O)Nc2nonc2N)cc1 58.7%
CS(=O)(=O)n1nc(-c2ccccc2)nc1NCc1ccco1 57.3%
COCCNC(=S)Nc1ccccc1Cc1ccccc1 45.2%
CCCNC(=O)c1ccc(S(=O)(=O)c2ccc(OC)cc2)c([N+](=O)[O-])c1 63.9%
